Measurements as given in PubChem BioAssay (NCI).
This is part of a sample that, as a whole, favours compounds with a hit. Of some 79,000 tested, about 15% had one in any assay. Unmarked numbers belong to inactive results. Activity calls are given as the source filed them. Cut-off read from the data, not from the text of the source: active = growth inhibition above about 70%; inactive = the rest.

Assay: NCI Yeast Anticancer Drug Screen. Data for the cln2 rad14 strain (AID 165);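 note: 0% = growth equal to vehicle treated cultures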
Conditions: S. cerevisiae cln2 rad14 strain, active compounds read high
Protocol: Growth inhibition of yeast strains with defined genetic alterations is measured as a screen for potential anti-cancer activity. Selected strains with alterations in DNA damage repair or cell cycle control were exposed to compounds and growth inhibition was measured relative to vehicle treated controls. The strain used in this assay is cln2 rad14

[1] = at 5.0 µM (retest, dose inferred, filed as 0.5)
[2] = at 50.0 µM (retest, dose inferred, filed as 5.0)

## Nc1c(Cl)cccc1C(=O)O
[1]
  growth inhibition: -4%
[2]
  growth inhibition: -7%
At 50.0 µM
  growth inhibition: 13.4%

## [Cl][Hg][CH2]CC1CC=CCC1 (configuration not stated)
[1]
  growth inhibition: 100% (active)
[2]
  growth inhibition: 99% (active)
At 50.0 µM
  growth inhibition: 99.5% (active)

## C/C(=N\O)C(CN(C)C)C(c1ccccc1)c1c(O)c2ccccc2oc1=O (configuration not stated)
[1]
  growth inhibition: 4%
[2]
  growth inhibition: 4%
At 50.0 µM
  growth inhibition: 75.8% (active)

## C=CCN1C(=O)NC(=O)/C(=C/c2c3ccccc3cc3ccccc23)C1=O
[1]
  growth inhibition: 48%
[2]
  growth inhibition: 98% (active)
At 50.0 µM
  growth inhibition: -22.6%

## CC1=C(O)C(=O)C=C2C1=CC=C1[C@@]2(C)CCC2(C)[C@@H]3C[C@@H](C)C(=O)C[C@]3(C)CC[C@]12C (some centres not stated)
[1]
  growth inhibition: 35%
[2]
  growth inhibition: 97% (active)
At 50.0 µM
  growth inhibition: 86.5% (active)

## CSc1ccc(NC(=O)C2c3[nH]c4ccccc4c3C3CCC(C(C)(C)C)CC3C2C(=O)O)cc1 (configuration not stated)
[1]
  growth inhibition: -19%
[2]
  growth inhibition: 8%
At 50.0 µM
  growth inhibition: 56.4%

## NC(=O)c1ccc(N)nc1
[1]
  growth inhibition: 10%
[2]
  growth inhibition: 15%
At 50.0 µM
  growth inhibition: 4.4%

## CCOP(=O)(O)C(Nc1ccc(N=Nc2ccccc2)cc1)c1cccc(C(Nc2ccc(N=Nc3ccccc3)cc2)P(=O)(O)OCC)c1 (configuration not stated)
[1]
  growth inhibition: 6%
[2]
  growth inhibition: 27%
At 50.0 µM
  growth inhibition: 44%

## CC(CCS(C)(=O)=O)([N+](=O)[O-])[N+](=O)[O-]
[1]
  growth inhibition: 14%
[2]
  growth inhibition: 99% (active)
At 50.0 µM
  growth inhibition: 56.4%

## C[N+]1(CCCl)CC[N+](C)(CCCl)CC1 (configuration not stated)
[1]
  growth inhibition: 2%
[2]
  growth inhibition: 96% (active)
At 50.0 µM
  growth inhibition: 94.3% (active)

## Cc1ccc2c(c1)C1(C)c3cc(C)ccc3SP1S2 (configuration not stated)
[1]
  growth inhibition: 28%
[2]
  growth inhibition: 71% (active)
At 50.0 µM
  growth inhibition: 52.9%

## CCCCCC(Cn1ccnc1)c1ccc(Cl)cc1Cl (configuration not stated)
[1]
  growth inhibition: 72% (active)
[2]
  growth inhibition: 98% (active)
At 50.0 µM
  growth inhibition: 99.7% (active)

## c1ccc2cc3n[se]nc3cc2c1
[1]
  growth inhibition: -21%
[2]
  growth inhibition: 2%
At 50.0 µM
  growth inhibition: -2.35%

## Cc1cc(N(CCCl)CCCl)ccc1CN1CCCN(Cc2ccc(N(CCCl)CCCl)cc2C)C1c1ccc(N(CCCl)CCCl)cc1C
[1]
  growth inhibition: 1%
[2]
  growth inhibition: 98% (active)
At 50.0 µM
  growth inhibition: 87% (active)
